Measured values published in PubChem BioAssay.
The source made the active and inactive calls.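 The calls were made as follows, unless noted: active = NADPH fluorescence slope more negative than the mean of all samples by about 3 SD, 99.7% confidence; inactive = the rest.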

Columns and labels:
[1] = inhibitors of TNFa-induced NFkB p65 translocation, primary screen, imaging, HUVEC, MLSMR starter and 10KST1 sets (AID 438;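 active = inhibition above 20% together with a positive visual image hit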;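 also: compound added about 3h40 before a 20 min TNFalpha stimulation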;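 as to inhibition: signal is the nuclear over cytoplasmic p65 intensity ratio per well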); conditions: HUVEC TNFa-induced p65 nuclear translocation; cell count: measured here: nuclei count (cytotoxicity indicator), at 2.08 µM; inhibition: at 2 µM, stronger effect = higher value, 0% TNFa-plus-vehicle, 100% no-TNFa wells
[2] = inhibitors of mutant huntingtin aggregation, primary screen, imaging, exon1htt(103Q)mCFP cells, high-content imaging (AID 483;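 active = visual image review flags a hit and inhibition of aggregation exceeds 20%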;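 also: compound exposure lasted 3 days before fixation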;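 as to nuclei count: percent of the per-plate median nuclei count of sample wells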); conditions: exon1htt(103Q)mCFP cell line, aggregate imaging, at 2 µM; inhibition of aggregation: stronger effect = higher value; nuclei count: measured here: cell count, toxicity
[3] = inhibitors of E-selectin induction by TNFa, primary screen, imaging, HUVEC, immunofluorescence, MLSMR starter and 10KST1 sets (AID 487;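 active = visually confirmed hit in the image check and inhibition above 20%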;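 as to inhibition: signal is fraction of cell area covered by stained E-selectin grains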;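 as to nuclei count: 100% = median nuclei count of all wells on the same plate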); conditions: HUVEC TNFalpha-induced E-selectin immunofluorescence imaging, at 2 µM; inhibition: stronger effect = higher value; nuclei count: measured here: cell number, toxicity
[4] = biological target: Voltage-gated potassium channel subunit beta-2 (Rattus norvegicus) (UniProt P62483); assay: KvBeta enzyme negative modulators, primary screen, biochemical, NADPH fluorescence (AID 622;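 active = fluorescence slope higher than the sample average by over 3 SD, cut at about -0.22 in these data, passing the limit was not always enough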;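 also: slope of raw intensity against log time taken from 70 to 1610 s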); conditions: recombinant KvBeta, 4-cyanobenzaldehyde reduction, at 10 µM, stronger effect = higher value
[5] = biological target: Voltage-gated potassium channel subunit beta-2 (Rattus norvegicus) (UniProt P62483); assay: KvBeta positive modulators, primary screen, biochemical, NADPH fluorescence (AID 623); conditions: Recombinant KvBeta, NADPH fluorescence decrease slope, 10 min; at 10 µM; stronger effect = lower value;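 also: fluorescence intensity change per second fitted from 20 to 320 s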
[6] = biological target: Alpha-2C adrenergic receptor (Homo sapiens) (UniProt P18825); assay: modulators of alpha2C/GIRK thallium flux, primary screen, cell-based, HEK293 alpha2C/GIRK1/2 (AID 624;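 active = fluorescence slope after compound addition differing from the mean of all screened samples at 99.7% confidence, in either direction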;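 also: slope of fluorescence ratio to pre-addition baseline per second over 15 to 24 s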); conditions: thallium flux BTC fluorescence, at 10 µM, actives lie on both sides
[7] = inhibitors of Sendai virus-induced IRF3 signaling, primary screen, TLR/RLR signaling modifier project, cell-based, Sendai virus stimulus, luciferase, 10K MLSCN set (AID 602276;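 active = inhibition at or above 50% at 10 µM; inactive = inhibition below 50%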;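 also: firefly luciferase from ISG56 promoter only with Renilla not read in this screen; 0% = Sendai virus plus DMSO and 100% = medium plus DMSO without virus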); conditions: HEK293 RL24 IRF3 luciferase reporter, at 10 µM, stronger effect = higher value
[8] = inhibitors of poly I:C-induced TLR3 signaling, primary screen, cell-based, poly I:C stimulus, luciferase, 10K MLSCN set (AID 602277;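 active = inhibition of the reporter signal at or above 50%; inactive = inhibition below 50%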); conditions: HEK293-TLR3 RL24 IRF3 luciferase reporter, at 10 µM, stronger effect = higher value

Chain of Alpha-2C adrenergic receptor (Homo sapiens) (P18825 whole entry, looked up): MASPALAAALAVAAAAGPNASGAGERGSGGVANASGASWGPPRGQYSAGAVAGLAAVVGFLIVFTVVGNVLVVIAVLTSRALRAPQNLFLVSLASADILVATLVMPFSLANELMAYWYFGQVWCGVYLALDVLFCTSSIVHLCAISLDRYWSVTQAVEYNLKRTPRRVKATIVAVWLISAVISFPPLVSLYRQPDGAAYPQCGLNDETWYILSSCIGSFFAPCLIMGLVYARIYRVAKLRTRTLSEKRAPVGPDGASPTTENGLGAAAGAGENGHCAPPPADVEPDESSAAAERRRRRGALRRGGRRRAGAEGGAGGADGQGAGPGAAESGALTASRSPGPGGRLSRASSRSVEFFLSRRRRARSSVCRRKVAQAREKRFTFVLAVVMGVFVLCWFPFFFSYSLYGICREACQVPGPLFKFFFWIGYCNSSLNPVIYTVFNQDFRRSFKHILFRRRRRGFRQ
Chain of Voltage-gated potassium channel subunit beta-2 (Rattus norvegicus) (P62483 whole entry, looked up): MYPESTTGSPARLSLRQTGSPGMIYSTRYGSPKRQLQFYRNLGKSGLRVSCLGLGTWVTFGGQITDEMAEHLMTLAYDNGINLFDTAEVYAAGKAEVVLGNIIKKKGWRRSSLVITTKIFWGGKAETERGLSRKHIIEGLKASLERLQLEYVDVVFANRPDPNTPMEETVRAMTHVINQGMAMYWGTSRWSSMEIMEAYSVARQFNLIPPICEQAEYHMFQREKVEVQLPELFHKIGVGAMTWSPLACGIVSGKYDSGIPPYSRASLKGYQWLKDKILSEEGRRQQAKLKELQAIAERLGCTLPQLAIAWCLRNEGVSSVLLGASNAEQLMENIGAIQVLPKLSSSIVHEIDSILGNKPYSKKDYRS

Row | SMILES | cell count [1] | inhibition [1] | inhibition of aggregation [2] | nuclei count [2] | inhibition [3] | nuclei count [3] | fluorescence slope [4] | NADPH fluorescence slope [5] | slope [6] | inhibition [7] | inhibition [8]
1 | CCN(CC)CCCNC1CCS(=O)(=O)C1 (stereo not drawn) | 730 | -7.4% (inactive) | 10.5% (inactive) | 126% | -19.7% (inactive) | 118% | -0.502 (inactive) | -6.6e-05 (inactive) | 0.00536 (inactive) | 2.02% (inactive) | 13.2% (inactive)
2 | Cc1ccc(N2C(N)=NC(N)=NC23CCCC3)c(C)c1 | 656 | -5.9% (inactive) | -11.1% (inactive) | 106% | -26% (inactive) | 122% | -0.635 (inactive) | -5.6e-06 (inactive) | 0.0067 (inactive) | 10% (inactive) | 18.1% (inactive)
3 | COc1ccc(C(c2sc3nc(C)nn3c2O)N2CCCCC2)cc1 (stereo not drawn) | 639 | -6.4% (inactive) | -33.8% (inactive) | 114% | -42.5% (inactive) | 108% | -0.603 (inactive) | -4.6e-05 (inactive) | 0.00737 (inactive) | 8.51% (inactive) | 27.4% (inactive)
4 | CC(C)(C)c1cc(NC(=O)c2cc(F)c(F)c(F)c2F)no1 | 405 | -2.1% (inactive) | -14.9% (inactive) | 104% | -96.2% (inactive) | 112% | -0.435 (inactive) | -6.8e-06 (inactive) | 0.00297 (inactive) | -23.2% (inactive) | -90.4% (inactive)
5 | COc1cccc(OCCSc2nnc3sc4ccccc4n23)c1 | 548 | -6.3% (inactive) | 0.2% (inactive) | 89% | -24.1% (inactive) | 127% | -0.463 (inactive) | -0.000108 (inactive) | 0.00727 (inactive) | -10.1% (inactive) | -31.6% (inactive)
6 | O=C(CCn1c(=O)sc2ccccc21)NCc1ccc2c(c1)OCO2 | 294 | -11.1% (inactive) | 15.6% (inactive) | 92.7% | -28.3% (inactive) | 115% | -0.353 (inactive) | -5.2e-05 (inactive) | 0.00437 (inactive) | -17% (inactive) | -12.6% (inactive)
7 | Cc1cc(C)cc(Nc2ncc3c(n2)CC(c2ccco2)CC3=O)c1 (stereo not drawn) | 465 | -18.3% (inactive) | -14.3% (inactive) | 106% | -88% (inactive) | 114% | -0.385 (inactive) | -3e-05 (inactive) | 0.00418 (inactive) | 14.2% (inactive) | -2.34% (inactive)
8 | O=C1NC(c2ccco2)Nc2ccccc21 (stereo not drawn) | 694 | -50% (inactive) | -23.8% (inactive) | 102% | -84.8% (inactive) | 107% | -0.344 (inactive) | 1.4e-05 (inactive) | 0.00562 (inactive) | -17.2% (inactive) | 99.3% (active)
